Compounds without any hit were thinned out: in the full panel of roughly 83,000, 20% have a hit.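 Compound tested at a single concentration for 48 hours in 96-well plates; a percent growth value below 10 was scored as active.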 A number with no mark means an inactive call. Activity calls are given as the source filed them.
Tests used:
Experiment in all cases: NCI-60 one-dose screen, 48 h (100 = growth as untreated, 0 = no growth, -100 = all killed)
DU-145 prostate = conditions: 10 µM unless noted
K-562 leukemia = conditions: 10 µM unless noted
MALME-3M melanoma = conditions: 10 µM unless noted
MDA-MB-231 breast = conditions: 10 µM unless noted
RXF 393 renal = conditions: 10 µM unless noted
SF-268 CNS = conditions: 10 µM unless noted
SF-295 CNS = conditions: 10 µM unless noted
SF-539 CNS = conditions: 10 µM unless noted
UACC-257 melanoma = conditions: 10 µM
M14 melanoma = conditions: 10 µM unless noted
HCT-15 colon = conditions: 10 µM unless noted
HT29 colon = conditions: 10 µM unless noted
SNB-75 CNS = conditions: 10 µM unless noted
SNB-19 CNS = conditions: 10 µM unless noted
U251 CNS = conditions: 10 µM unless noted
PC-3 prostate = conditions: 10 µM unless noted
SK-MEL-5 melanoma = conditions: 10 µM unless noted
UACC-62 melanoma = conditions: 10 µM unless noted
LOX IMVI melanoma = conditions: 10 µM unless noted
SK-MEL-28 melanoma = conditions: 10 µM unless noted

Row | Compound | growth (DU-145 prostate) | growth (K-562 leukemia) | growth (MALME-3M melanoma) | growth (MDA-MB-231 breast) | growth (RXF 393 renal) | growth (SF-268 CNS) | growth (SF-295 CNS) | growth (SF-539 CNS) | growth (UACC-257 melanoma) | growth (M14 melanoma) | growth (HCT-15 colon) | growth (HT29 colon) | growth (SNB-75 CNS) | growth (SNB-19 CNS) | growth (U251 CNS) | growth (PC-3 prostate) | growth (SK-MEL-5 melanoma) | growth (UACC-62 melanoma) | growth (LOX IMVI melanoma) | growth (SK-MEL-28 melanoma)
1 | C/C(=C(/C)C1CC1CCN(C(=O)c1ccc([N+](=O)[O-])cc1)S(=O)(=O)c1ccc(C)cc1)C1CCCCC1 (stereo not given) | 96.6% | 74.7% | 98.3% | 97.3% | 105% | 96.5% | 104% | 100% | 96.9% | 97.7% | 98.1% | 99.2% | 106% | 92.5% | 94.7% | 85.4% | 99.4% | 79.7% | 93.9% | 101%
2 | COc1ccc2c(c1)oc1c3[nH]c4ccccc4c3c3c(c21)C(=O)N(O)C3=O | 38.2% | 31.2% | 64.4% | 82.9% | 31.9% | 33.5% | 29.7% | 28.9% | 78.8% | 29.9% | 50.5% | 38.3% | 39.7% | 32.6% | 15.7% | 45.4% | -22.1% (active) | 12.4% | -76% (active) | 76.3%
3 | O=C1c2c(O)cc(O)cc2O[C@@H](c2ccc(O)cc2)[C@@H]1c1c(O)cc(O)c2c(=O)cc(-c3ccc(O)c(O)c3)oc12 | 106% | 111% | 90.7% | 111% | 112% | 101% | 108% | 95.8% | 108% | 94.8% | 101% | 101% | 82.6% | 112% | 110% | 96.1% | 99.6% | 89.5% | 88.9% | 99.1%
4 | C=C(C)[C@@H]1CC[C@]2(COS(C)(=O)=O)CC[C@]3(C)[C@H](CC[C@@H]4[C@@]5(C)CCCNC(C)(C)[C@@H]5CC[C@]43C)[C@@H]12 | 42.1% | 1.12% (active) | 97% | 91.6% | 85.3% | 106% | -40.1% (active) | 84.9% | 107% | 84% | 3.99% (active) | 19.7% | 112% | 81.5% | 13.6% | 67.7% | 97.4% | 74.8% | -79% (active) | 103%
5 | CCc1ccc(NC(=O)N[C@@H](Cc2cccc(F)c2)C(=O)N[C@@H]2C(=O)N3CCC[C@H]3C(=O)N3CCCC[C@H]3C(=O)N[C@@H](C)C(=O)N3C[C@H](C)C[C@H]3C(=O)O[C@H]2C)c(F)c1 | 25.2% | 17.5% | 41.4% | 26.8% | -10.1% (active) | 34.9% | 4.24% (active) | 29.8% | 22.2% | 22% | 11.6% | 20.1% | 20.8% | 27.5% | 31.1% | 15.1% | -20.9% (active) | 21.1% | 14.1% | 36.1%
6 | COc1ccc(C(=O)c2c(N)c(C#N)cn2-c2cccc(OC)c2)cc1 | 50.6% | 14.5% | 40.5% | 39.2% | 17.3% | 64.6% | -25.5% (active) | -5.54% (active) | 47.5% | 10.3% | 19.8% | 7.88% (active) | -23.4% (active) | 26.8% | 33.8% | 33.9% | 35.1% | 18.8% | 37.9% | 45.8%
7 | CCOC(=O)c1c(NC(=O)c2ccc(C(C)(C)C)cc2)sc2cc(OCCN3CCCCC3)ccc12 | 71.5% | 16% | 97% | 70.1% | 68.1% | 90.6% | 99.7% | 82.1% | 100% | 89.3% | 22.3% | 24.3% | 94.7% | 55.6% | 45.3% | 76.2% | 96.9% | 102% | -74.4% (active) | 104%
8 | CCn1c2ccc(/C=N/NS(=O)(=O)CCN(C)C)cc2c2cc(/C=N/NS(=O)(=O)CCN(C)C)ccc21 | 105% | 94.1% | 85.3% | 89.7% | 96.6% | 90.2% | 103% | 90.5% | 103% | 104% | 108% | 103% | 107% | 100% | 99.8% | 100% | -96.7% (active) | 98.6% | 98.6% | 106%
9 | COc1cc(CNC(=O)/C=C/c2ccccc2)ccc1OCC(=O)NO | 103% | 88.9% | 84.9% | 98.4% | 111% | 101% | 102% | 100% | 91.5% | 100% | 101% | 104% | 85.3% | 98.9% | 101% | 91% | 100% | 92.3% | 91.9% | 107%
10 | O=C(Nc1cc(Cl)cc(Cl)c1)Nc1ccc2oc(=O)ccc2c1 | 17% | 15.4% | 0.228% (active) | 24.6% | 47.7% | 24.8% | 3.51% (active) | 22.5% | 23.4% | 32.5% | 8.08% (active) | 16.2% | 39.3% | 13.3% | 6.21% (active) | 1.84% (active) | 29.6% | 2.84% (active) | 14.8% | 9.09% (active)
11 | Cc1cc(=O)n2nc(-c3cn(C)c4ccc(Cl)cc34)sc2n1 | 90.1% | 99.2% | 93% | 82.3% | 59.5% | 87% | 105% | 83% | 97% | 92% | 86.4% | 104% | 97% | 96.6% | 98.5% | 86.2% | 88.8% | 86.8% | 85.4% | 100%
12 | CC1CCc2c(sc3nc(SCC(=O)N/N=C/c4cccc(O)c4O)n(-c4ccccc4)c(=O)c23)C1 (stereo not given) | 74.7% | 77.6% | 95.1% | 84.6% | -2.02% (active) | 105% | 86.7% | 94.7% | 100% | 84.4% | 85.6% | 105% | 99.2% | 98.1% | 90.9% | 76.8% | 94.1% | 84% | 60.4% | 78.4%
13 | O=S(=O)(Nc1cc(Cl)c(F)c(Cl)c1)c1ccc(-c2cnc(C3CC3)o2)cc1 | 24.4% | 15% | 55% | 56.2% | 5.28% (active) | 73.9% | 16.8% | 19.2% | 70.3% | 23% | 35.2% | 13.4% | -4.2% (active) | 44.3% | 30.4% | 25.2% | 28.8% | 42.6% | 43.2% | 66.7%
14 | C=CCn1c(SCC(=O)c2ccc(OC)cc2)nnc1-c1ccc(OC)cc1 | 99.8% | 94.7% | 96.4% | 94.9% | 87.9% | 95.2% | 97.7% | 100% | 96.8% | 90.9% | 98.1% | 108% | 108% | 99.7% | 102% | 99.6% | -20% (active) | 95.4% | 103% | 100%

Reference: PubChem BioAssay (NCI)
